In the library only some 0.56% were active in any assay of this set; here they are far more common.
EPAC1 antagonist: qHTS for Antagonist of cAMP-regulated guanine nucleotide exchange factor 3 (EPAC1): primary screen; Rap guanine nucleotide exchange factor 3 (Homo sapiens), O95398; EPAC1 GEF assay, Rap1b-BODIPY-GDP exchange fluorescence; Potency, µM (titrated, usually from 115 µM), without a hit: at the top dose activity change, negative = inhibition, hits mostly inhibitors; 360,000 compounds, 0.14% hits; AID 720709, 2013;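 note: potency is the fitted concentration of half-maximal effect; plate controls were vehicle for no effect and positive control for full effect; nearly all actives have a fitted effect of over 50% in size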
Target sequence (O95398 whole entry, looked up): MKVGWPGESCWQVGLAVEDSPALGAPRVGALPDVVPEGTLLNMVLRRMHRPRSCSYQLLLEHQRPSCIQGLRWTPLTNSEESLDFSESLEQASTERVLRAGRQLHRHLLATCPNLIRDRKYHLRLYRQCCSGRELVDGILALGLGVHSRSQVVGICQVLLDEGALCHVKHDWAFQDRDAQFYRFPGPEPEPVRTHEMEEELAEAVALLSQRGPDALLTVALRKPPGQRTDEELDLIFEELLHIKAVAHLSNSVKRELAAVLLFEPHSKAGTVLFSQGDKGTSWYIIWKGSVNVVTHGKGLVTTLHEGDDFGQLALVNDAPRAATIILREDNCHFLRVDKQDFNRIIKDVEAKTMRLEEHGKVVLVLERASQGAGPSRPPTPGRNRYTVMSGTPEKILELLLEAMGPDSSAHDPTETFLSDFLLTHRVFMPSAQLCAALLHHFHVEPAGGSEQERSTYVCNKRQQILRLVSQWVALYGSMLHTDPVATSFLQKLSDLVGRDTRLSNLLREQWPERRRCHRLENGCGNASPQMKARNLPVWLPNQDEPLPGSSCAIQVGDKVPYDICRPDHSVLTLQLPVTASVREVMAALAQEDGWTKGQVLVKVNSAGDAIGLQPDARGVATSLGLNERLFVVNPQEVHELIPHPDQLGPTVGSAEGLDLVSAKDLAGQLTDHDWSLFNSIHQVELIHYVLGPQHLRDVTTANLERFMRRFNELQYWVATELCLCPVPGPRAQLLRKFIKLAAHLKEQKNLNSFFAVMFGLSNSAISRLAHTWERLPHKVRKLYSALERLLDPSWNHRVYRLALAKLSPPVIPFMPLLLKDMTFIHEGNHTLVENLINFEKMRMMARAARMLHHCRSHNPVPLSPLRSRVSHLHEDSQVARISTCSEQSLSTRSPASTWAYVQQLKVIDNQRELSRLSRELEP
EPAC1 agonist: qHTS for Agonist of cAMP-regulated guanine nucleotide exchange factor 3 (EPAC1): primary screen; Potency, µM (series often up to 154 µM), without a hit: top-dose activation, actives largely listed as activators; 360,000 compounds, 0.073% hits; Rap guanine nucleotide exchange factor 3 (Homo sapiens), O95398; EPAC1 agonist qHTS, biochemical assay; response scale: 100% = response to 6.5 mM cAMP; note: potency is the fitted concentration of half-maximal effect; nearly all actives have a fitted effect of over 60% in size
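Fluorescent GDP-exchange assay: 100 nM EPAC1 with 250 nM Rap1B preloaded with BODIPY-GDP and 50 uM GDP; compounds tested as concentration series, 5 min at room temperature, then read every 5 min for 30 min (ex 480/em 540 nm); normalized to 6.5 mM cAMP.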
EPAC2 ag: qHTS for Agonist of cAMP-regulated guanine nucleotide exchange factor 4 (EPAC2): primary screen; EPAC2 activation, biochemical qHTS; response scale: 100% = 6.5 mM cAMP response; 360,000 compounds, 0.079% hits; AID 720711, 2013; Potency, µM (top dose mostly 154 µM), inactives show top-dose activation, actives largely listed as activators; note: potency is the fitted concentration of half-maximal effect; nearly all actives have a fitted effect of over 50% in size
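Exchange assay: 100 nM EPAC2 with 250 nM Rap1B-BODIPY-GDP and 50 uM GDP. Fluorescence (ex 480/em 540 nm) read every 5 min for 30 min at room temperature. Data normalized to 6.5 mM cAMP as agonist control.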
LDHA block: qHTS assay for inhibitors of human lactate dehydrogenase; L-lactate dehydrogenase A chain (Homo sapiens), P00338; purified LDHA, NADH/diaphorase-resazurin fluorescence; active compounds read low; 480,000 compounds, 0.15% hits; activity change, % (values are at about 110 or 230 µM); in the data active = activity change below about -30%; inconclusive = mostly about -25% to -30%;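 note: plate controls were DMSO wells for no effect and wells without enzyme for full effect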
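Human LDH5 (2 nM) was incubated with 0.06 mM NADH and 0.2 mM pyruvate for 5 min at room temperature in Tris pH 7.4. Remaining NADH was coupled through diaphorase/resazurin, and resorufin fluorescence was read at 0 and 20 min.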
EPAC2 antagonist: qHTS for Antagonist of cAMP-regulated guanine nucleotide exchange factor 2 (EPAC2): primary screen; AID 720708, 2013; Rap guanine nucleotide exchange factor 4 (Homo sapiens), Q8WZA2; EPAC2 GEF exchange of Rap1B-BODIPY-GDP, fluorescence; 360,000 compounds, 0.18% hits; Potency, µM (titrated, usually from 114 µM), inactives show at the top dose activity, negative = inhibition, actives largely listed as inhibitors; note: potency is the fitted concentration of half-maximal effect; % is set by controls: 0 for no effect and ±100 for the full control effect; nearly all actives have a fitted effect of over 45% in size
USP1 inh: Inhibitors of USP1/UAF1: Primary Screen; 390,000 compounds, 0.23% hits; recombinant USP1/UAF1, Ub-Rhodamine cleavage fluorescence; Potency, µM (titrated, usually from 57.1 µM), for inactives: at the highest dose activity change, negative = inhibition, usual class: inhibitors; AID 743255, 2014; note: potency is the fitted concentration of half-maximal effect; % is set by controls: 0 for no effect and ±100 for the full control effect; nearly all actives have a fitted effect of over 60% in size
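Step one: compound is pinned into 1nM USP1/UAF1 in HEPES pH 7.8 buffer with TCEP. Step two: 15 min room-temperature incubation. Step three: Ub-Rho (150nM final) starts cleavage, tracked by fluorescence over six one-minute reads.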
An asterisk follows results filed as active; ! = not active in a repeat; [ ] = another dose, or the depositor's remark. Unless noted, calls come from the whole dose curve; as a rule, active = well fitted curve in the direction sought with a large enough effect; inconclusive = small, poorly fitted or top-dose-only effect, or another doubt; inactive = no such curve, though single readings can be large; an effect the other way counts as inactive or inconclusive.

What do the screens show for `Cc1cc(NC(=O)Nc2nnc(N(C)Cc3ccccc3)s2)ccc1Br`?
LDHA block: -13; USP1 inh: 32µM*

How did CCSC(=O)N=Nc1ccc(O)cc1 do in these assays?
EPAC1 antagonist: -17%; EPAC1 agonist: -33%; EPAC2 ag: -18%; LDHA block: 31; EPAC2 antagonist: -19%; USP1 inh: 32µM*

What do the screens show for `COc1ccc(Nc2cc(C(=O)NCC(OC)OC)c3ccccc3n2)cc1`?
LDHA block: -6

How did NC(=S)NN=C1Cc2cccc3cccc1c23 do in these assays?
EPAC1 antagonist: -12%; EPAC1 agonist: -6%; EPAC2 ag: 9%; LDHA block: -1; EPAC2 antagonist: 13%; USP1 inh: -19%

Results for CCOC(=O)C1=C(O)C(=O)N(c2ccccc2)C1c1ccccc1F (stereo unspecified) ?
LDHA block: -2

How did S=c1[nH]nc(-c2ccc(Br)cc2)n1-c1ccc(Br)cc1 do in these assays?
EPAC1 antagonist: -31%; EPAC1 agonist: 9%; EPAC2 ag: 7%; LDHA block: -8; EPAC2 antagonist: -13%; USP1 inh: -8%

Results for COc1ccc(/C=C(/Cl)c2nc3ccccc3s2)cc1 ?
LDHA block: 0

What do the screens show for `Oc1ccc(N=Cc2ccc(O)c(O)c2)cc1`?
EPAC1 antagonist: 40µM*; EPAC1 agonist: 21%; EPAC2 ag: 5%; LDHA block: 39; EPAC2 antagonist: inconclusive; USP1 inh: 7.9µM*

What do the screens show for `O=C(Cn1cc(S(=O)(=O)Cc2ccccc2F)c2ccccc21)Nc1ccc(F)c(Cl)c1`?
LDHA block: -9; USP1 inh: inconclusive

What do the screens show for `CN(CC(=O)Nc1c(Cl)cccc1Cl)C(=O)c1cccc(-n2cccc2)c1`?
EPAC1 antagonist: -22%; EPAC1 agonist: 2%; EPAC2 ag: 6%; LDHA block: -37*!; EPAC2 antagonist: 1%; USP1 inh: -14%

What do the screens show for `CN(CC(=O)Nc1ccccc1Cl)C(=O)c1cccc(-n2cccc2)c1`?
EPAC1 antagonist: 5%; EPAC1 agonist: -9%; EPAC2 ag: 1%; LDHA block: -1; EPAC2 antagonist: -4%; USP1 inh: -12%

How did O=[N+]([O-])c1ccc(COc2ccc(I)cc2)cc1 do in these assays?
LDHA block: -1

What do the screens show for `Cc1cc(C)n(C(=O)C2CCCN2S(=O)(=O)c2ccc(Cl)cc2)n1` (stereo unspecified)?
EPAC1 antagonist: 22%; EPAC1 agonist: 9%; EPAC2 ag: -2%; LDHA block: -5; EPAC2 antagonist: -3%; USP1 inh: -12%

Results for O=C(c1ccco1)N1N=C(C2CCCCC2)CC1(O)C(F)(F)F (stereo unspecified) ?
EPAC1 antagonist: -19%; EPAC1 agonist: -4%; EPAC2 ag: 0%; LDHA block: -5; EPAC2 antagonist: inconclusive; USP1 inh: -9%

Results for CC1=C/C(=C(\c2cc(C)c(O)c(Br)c2)c2ccccc2S(=O)(=O)O)C=C(Br)C1=O ?
EPAC1 antagonist: inconclusive; EPAC1 agonist: -15%; EPAC2 ag: -14%; LDHA block: 10; EPAC2 antagonist: 40µM*; USP1 inh: inconclusive

How did Nc1nnc2c(n1)CCCC2 do in these assays?
EPAC1 antagonist: 7%; EPAC1 agonist: 5%; EPAC2 ag: 9%; LDHA block: 12; EPAC2 antagonist: 11%; USP1 inh: 16µM*

How did CC(=O)NCc1ccc(-c2nc3ccccc3s2)cc1 do in these assays?
EPAC1 antagonist: 2%; EPAC1 agonist: -7%; EPAC2 ag: 7%; LDHA block: 3; EPAC2 antagonist: 2%; USP1 inh: -20%

Results for Cc1cc(C)n(-c2nc3ccccc3nc2N2CCN(S(=O)(=O)c3ccc(C)c(C)c3)CC2)n1 ?
LDHA block: -30*

What do the screens show for `O=C(Nc1ccc2nc(-c3ccco3)c(-c3ccco3)nc2c1)NC1CC1`?
EPAC1 antagonist: 50µM*; EPAC1 agonist: 1%; EPAC2 ag: 6%; LDHA block: 13; EPAC2 antagonist: 13%; USP1 inh: inconclusive

What do the screens show for `CCCNc1nc2ccccc2nc1C(=O)Nc1ccc(OCC)cc1`?
LDHA block: 5

How did CCCCCC(=O)Cc1cc(O)cc2c1C(=O)Oc1cc(O)c(C(=O)O)c(CCCCC)c1O2 do in these assays?
EPAC1 antagonist: 40µM*; EPAC1 agonist: -10%; EPAC2 ag: -9%; LDHA block: 4; EPAC2 antagonist: 16µM*; USP1 inh: inconclusive

Results for O=C(NC[C@@H]1CCCO1)c1cccc2c1C(=O)c1ccc(N3CCOCC3)cc1S2(=O)=O ?
EPAC1 antagonist: -3%; EPAC1 agonist: 0%; EPAC2 ag: 8%; LDHA block: -5; EPAC2 antagonist: -9%; USP1 inh: -26%

How did O=C1c2ccccc2C(=O)c2c1cccc2N1CCCC1 do in these assays?
EPAC1 antagonist: -20%; EPAC1 agonist: 8%; EPAC2 ag: 19%; LDHA block: 32; EPAC2 antagonist: -16%; USP1 inh: inconclusive

What do the screens show for `CC1CC(C)C[N+](=C2C=C(N3CCCC3)CC(C)(C)C2)C1` (stereo unspecified)?
EPAC1 antagonist: -11%; EPAC1 agonist: 9%; EPAC2 ag: 6%; LDHA block: -99*; EPAC2 antagonist: 4%; USP1 inh: -3%

What do the screens show for `CC(=O)N(C(C)=O)c1ncnc2c1c(-c1ccc(Cl)cc1)nn2C(C)(C)C`?
EPAC1 antagonist: 1%; EPAC1 agonist: -10%; EPAC2 ag: 1%; LDHA block: -48*; EPAC2 antagonist: -7%; USP1 inh: -21%

Results for Cc1ccc(NC(=O)CSc2nc3ncc(Cl)cc3[nH]2)c(C)c1 ?
EPAC1 antagonist: 13%; EPAC1 agonist: 4%; EPAC2 ag: -10%; LDHA block: -7; EPAC2 antagonist: 13%; USP1 inh: -32%

Screening results from PubChem BioAssay.
